In PubChem BioAssay (Tox21):
Where “and” joins values, the source holds several entries; their conditions need not be identical. Identical values can stand only once. Results filed as inconclusive are left out. Entries that show only a call come without a potency. Some structures have more than one record in an assay (separate samples or runs), and their calls can disagree. Calls of active or inactive are those of the source. Unless noted, calls come from the whole dose curve.

How the values were obtained:
[1] = Nuclear factor erythroid 2-related factor 2/antioxidant responsive element (Nrf2/ARE) small molecule agonists: qHTS cell viability counter screen in human keratinocytes (AID 1919968; active = well fitted curve in the direction sought with a large enough effect in the repeat runs; an effect the other way counts as inactive or inconclusive; note: nearly all actives have a fitted effect of over 55% in size; note: potency is the fitted concentration of half-maximal effect)
Outline: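 KeratinoSens HaCaT cells, 1,500/well, preincubated 5 h, then exposed to compounds in DMSO for 23 h at 37 C/5% CO2. Viability read as CellTiter-Fluor fluorescence after 1 h, in the same wells as the ARE-luciferase read.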

[2] = target: Gonadotropin-releasing hormone receptor (Homo sapiens) (UniProt P30968); assay: Human gonadotropin-releasing hormone receptor (GnRHR) small molecule agonists, calcium flux assay in GnRHR-HEK293 cells (AID 1920063); note: nearly all actives have a fitted effect of over 35% in size
Chain of Gonadotropin-releasing hormone receptor (Homo sapiens) (P30968 whole entry, looked up): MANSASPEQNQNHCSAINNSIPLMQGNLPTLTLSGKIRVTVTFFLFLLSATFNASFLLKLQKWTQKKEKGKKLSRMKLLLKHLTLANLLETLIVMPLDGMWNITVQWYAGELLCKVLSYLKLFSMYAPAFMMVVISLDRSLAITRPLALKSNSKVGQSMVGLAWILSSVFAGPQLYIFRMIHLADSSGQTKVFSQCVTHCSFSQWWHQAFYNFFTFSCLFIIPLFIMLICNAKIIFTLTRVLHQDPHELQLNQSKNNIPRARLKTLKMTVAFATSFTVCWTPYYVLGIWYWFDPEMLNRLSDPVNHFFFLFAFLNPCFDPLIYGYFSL
Outline: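 HEK293 cells stably expressing human GnRHR were dye-loaded for 1 h at 37 C. Compound was added in agonist mode and fluorescence (Ex/Em 480/540) recorded kinetically for 3 min. Fifteen concentrations, triplicates.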

[3] = target: KiSS-1 receptor (Homo sapiens) (UniProt Q969F8); assay: Human kisspeptin (KISS1R) small molecule agonists, calcium flux assay in KISS1R-HEK293 cells (AID 1920064; active = well fitted curve in the direction sought with a large enough effect in the repeat runs; an effect the other way counts as inactive or inconclusive)
Chain of KiSS-1 receptor (Homo sapiens) (Q969F8 whole entry, looked up): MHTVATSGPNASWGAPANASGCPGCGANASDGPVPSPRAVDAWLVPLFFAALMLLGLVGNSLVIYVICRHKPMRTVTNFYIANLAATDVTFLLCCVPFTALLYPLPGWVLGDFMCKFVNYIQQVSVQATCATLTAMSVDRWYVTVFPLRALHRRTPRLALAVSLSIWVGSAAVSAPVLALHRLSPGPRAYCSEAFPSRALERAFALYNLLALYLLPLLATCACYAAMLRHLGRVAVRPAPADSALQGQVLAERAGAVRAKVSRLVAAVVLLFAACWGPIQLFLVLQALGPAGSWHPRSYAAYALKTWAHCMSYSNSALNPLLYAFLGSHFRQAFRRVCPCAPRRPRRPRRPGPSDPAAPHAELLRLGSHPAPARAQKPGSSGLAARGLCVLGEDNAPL
Outline: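 HEK293 cells stably expressing human KISS1R were loaded with calcium dye for 1 h at 37 C, then given compound; fluorescence (Ex/Em 480/540) was read kinetically for 3 min. Fifteen concentrations, triplicate.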

[4] = G protein-coupled receptor (GPCR) small molecule agonists, calcium flux assay: HEK293 wild type cell line counter screen (AID 1920065)
Outline: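 Wild-type HEK293 cells plated 18 h, loaded with calcium dye 1 h at 37 C, then compounds added in agonist mode (ATP as positive control). Kinetic fluorescence Ex/Em 480/540 recorded 3 min at 1 sec intervals; 15 concentrations, triplicate.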

[5] = p53 small molecule agonists, cell-based qHTS assay with human liver microsomes (AID 1963577)
Outline: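 p53RE-bla cells, 4,000/well, compound added after 5 h, with human liver microsomes 0.5 mg/mL and NADPH 0.5 mg/mL final; 16 h at 37 C, then LiveBLAzer 2 h RT, fluorescence.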

[6] = p53 small molecule agonists, cell-based qHTS assay with rat liver microsomes (AID 1963578)
Outline: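 p53RE-bla cells, 4,000/well, pre-incubated 5 h, then given compounds plus rat liver microsomes (0.5 mg/mL final) and NADPH (0.5 mg/mL final). Incubation 16 h at 37 C; beta-lactamase reporter read by LiveBLAzer fluorescence after 2 h at room temperature.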

[7] = p53 small molecule agonists, cell-based qHTS assay with human liver microsomes: qHTS cell viability counter screen (AID 1963579); note: nearly all actives have a fitted effect of over 45% in size; note: potency is the fitted concentration of half-maximal effect
Outline: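 p53RE-bla cells, 4,000/well, dosed 5 hours after plating, with human liver microsomes (0.5 mg/mL final) plus NADPH (0.5 mg/mL final), 16 hours at 37 C. Viability read as CellTiter-Glo luminescence after 30 min at room temperature.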

[8] = p53 small molecule agonists, cell-based qHTS assay with rat liver microsomes: qHTS cell viability counter screen (AID 1963580); note: nearly all actives have a fitted effect of over 45% in size
Outline: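 In HCT-116 cells carrying a p53 response element-bla reporter, compounds were metabolically activated in situ by rat liver microsomes with NADPH over 16 h. Cell ATP content then served as the cytotoxicity measure.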

[9] = p53 small molecule agonists, cell-based qHTS assay: qHTS cell viability counter screen (AID 1963581); note: nearly all actives have a fitted effect of over 45% in size
Outline: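 p53RE-bla HCT-116 cells, compounds added 5 h after plating and incubated 16 h at 37 C. Cytotoxicity measured in the same wells as intracellular ATP by CellTiter-Glo luminescence after 30 min at room temperature.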

[10] = p53 small molecule agonists, cell-based qHTS assay (AID 1963582; active = well fitted activation curve with a large enough effect in the signal ratio in the repeat runs, not every such curve was filed as active; the % refers to the signal ratio)
Outline: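 p53RE-bla reporter cells, compounds added in DMSO after 5 h plating, incubated 16 h at 37 C. Beta-lactamase read via 2 h room-temperature LiveBLAzer B/G FRET substrate, fluorescence intensity.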

[11] = target: 5-hydroxytryptamine receptor 2A (Homo sapiens) (UniProt P28223); assay: 5-hydroxytryptamine receptor 2A (HTR2A) small molecule antagonists, cell-based qHTS assay (AID 1963586); note: nearly all actives have a fitted effect of over 45% in size; note: potency is the fitted concentration of half-maximal effect
Chain of 5-hydroxytryptamine receptor 2A (Homo sapiens) (P28223 whole entry, looked up): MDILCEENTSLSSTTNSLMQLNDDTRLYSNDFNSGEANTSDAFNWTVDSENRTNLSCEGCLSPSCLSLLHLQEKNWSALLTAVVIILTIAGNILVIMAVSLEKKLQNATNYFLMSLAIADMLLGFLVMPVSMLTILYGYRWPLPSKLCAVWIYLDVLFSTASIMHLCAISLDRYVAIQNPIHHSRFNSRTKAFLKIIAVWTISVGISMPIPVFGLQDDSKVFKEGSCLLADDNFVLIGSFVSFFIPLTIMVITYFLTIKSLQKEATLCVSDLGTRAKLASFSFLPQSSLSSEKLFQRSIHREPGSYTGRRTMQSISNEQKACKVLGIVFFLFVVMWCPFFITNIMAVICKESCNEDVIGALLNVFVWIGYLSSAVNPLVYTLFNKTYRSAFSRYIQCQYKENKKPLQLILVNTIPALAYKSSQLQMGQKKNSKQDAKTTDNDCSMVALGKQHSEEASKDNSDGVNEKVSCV
Outline: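 Antagonist-mode intracellular calcium assay: DOI (4 nM) added after 5 min compound pre-incubation at room temperature to dye-loaded HTR2A-CHO cells. Fluorescence followed for 3 min, sampled every second.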

[12] = target: 5-hydroxytryptamine receptor 2A (Homo sapiens) (UniProt P28223); assay: 5-hydroxytryptamine receptor 2A (HTR2A) small molecule agonists, cell-based qHTS assay (AID 1963587); note: nearly all actives have a fitted effect of over 30% in size
Outline: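 HTR2A-CHO cells, plated 18 h at 37 C/5% CO2, dye-loaded 1 h at 37 C; compounds in DMSO added by pin tool (agonist mode). Intracellular calcium flux read as kinetic fluorescence on FDSS over 2 min at 1 s intervals.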

[13] = target: Muscarinic acetylcholine receptor M1 (Homo sapiens) (UniProt P11229); assay: Cholinergic receptor muscarinic 1 (CHRM1) small molecule antagonists, cell-based qHTS assay (AID 1963588); note: nearly all actives have a fitted effect of over 40% in size; note: potency is the fitted concentration of half-maximal effect
Chain of Muscarinic acetylcholine receptor M1 (Homo sapiens) (P11229 whole entry, looked up): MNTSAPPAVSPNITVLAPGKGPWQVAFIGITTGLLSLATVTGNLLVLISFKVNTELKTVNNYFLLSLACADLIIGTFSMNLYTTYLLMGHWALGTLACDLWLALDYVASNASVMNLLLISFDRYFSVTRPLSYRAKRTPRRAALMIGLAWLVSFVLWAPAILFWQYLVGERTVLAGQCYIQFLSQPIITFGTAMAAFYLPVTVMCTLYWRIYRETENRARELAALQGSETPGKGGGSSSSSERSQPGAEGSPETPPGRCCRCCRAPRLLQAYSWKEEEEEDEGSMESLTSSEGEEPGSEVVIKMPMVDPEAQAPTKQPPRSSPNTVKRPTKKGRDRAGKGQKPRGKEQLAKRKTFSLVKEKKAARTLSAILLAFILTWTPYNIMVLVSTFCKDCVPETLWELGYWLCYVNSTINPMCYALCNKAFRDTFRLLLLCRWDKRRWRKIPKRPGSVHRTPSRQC
Outline: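 CHRM1-CHO calcium-flux assay, antagonist mode. Cells were seeded 18 h, dye-loaded 1 h at 37 C and given compound for 5 min at RT, then acetylcholine was added at 50nM. FDSS fluorescence was read 3 min; 15 concentrations, three runs.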

[14] = target: Muscarinic acetylcholine receptor M1 (Homo sapiens) (UniProt P11229); assay: Cholinergic receptor muscarinic 1 (CHRM1) small molecule agonists, cell-based qHTS assay (AID 1963589); note: nearly all actives have a fitted effect of over 35% in size
Outline: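 CHO cells stably expressing human CHRM1 were loaded with calcium dye for 1 h at 37 C, then compound was added in agonist mode. Intracellular calcium fluorescence was followed kinetically at 1 s intervals. Fifteen concentrations were tested in three independent runs.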

[15] = cAMP Responsive Elements (CRE) small molecule agonists, cell-based qHTS assay (AID 1963590)
Outline: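 CRE-bla HEK 293T cells, 2,000/well in DMEM with 10% dialyzed FBS and 25 mM HEPES, pre-incubated 18 h at 37 C, then exposed to compound 3 h at 37 C. Beta-lactamase reporter read with LiveBLAzer B/G FRET substrate after 2 h at room temperature.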

[16] = target: Beta-2 adrenergic receptor (Homo sapiens) (UniProt P07550); assay: Adrenergic beta2 receptor (ADRB2) small molecule antagonists, cell-based qHTS assay (AID 1963592); note: series mostly up to about 92 µM; nearly all actives have a fitted effect of over 50% in size
Chain of Beta-2 adrenergic receptor (Homo sapiens) (P07550 whole entry, looked up): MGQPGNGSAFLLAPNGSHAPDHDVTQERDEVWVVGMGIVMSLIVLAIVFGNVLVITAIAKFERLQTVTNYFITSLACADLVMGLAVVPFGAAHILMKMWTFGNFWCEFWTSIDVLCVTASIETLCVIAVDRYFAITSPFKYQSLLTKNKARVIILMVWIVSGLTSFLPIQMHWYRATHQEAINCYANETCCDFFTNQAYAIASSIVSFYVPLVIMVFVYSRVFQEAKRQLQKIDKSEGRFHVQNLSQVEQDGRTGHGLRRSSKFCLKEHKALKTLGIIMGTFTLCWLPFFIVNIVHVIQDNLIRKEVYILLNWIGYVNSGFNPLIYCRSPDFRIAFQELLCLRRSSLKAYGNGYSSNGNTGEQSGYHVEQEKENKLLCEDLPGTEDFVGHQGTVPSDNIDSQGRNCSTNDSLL
Outline: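 Cells (CHO, stable ADRB2 overexpression) incubated 18-20hr at 37C; compounds added from DMSO; agonist mix (1nM isoproterenol, 100uM IBMX, 25uM Ro-20-1724) added; 0.5hr RT; d2-cAMP and anti-cAMP-cryptate added; 1hr RT; 665/615 nm read.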

[17] = target: D(2) dopamine receptor (Homo sapiens) (UniProt P14416); assay: Dopamine D2 receptor (DRD2) small molecule agonists, cell-based qHTS assay (AID 1963594); note: nearly all actives have a fitted effect of over 35% in size
Chain of D(2) dopamine receptor (Homo sapiens) (P14416 whole entry, looked up): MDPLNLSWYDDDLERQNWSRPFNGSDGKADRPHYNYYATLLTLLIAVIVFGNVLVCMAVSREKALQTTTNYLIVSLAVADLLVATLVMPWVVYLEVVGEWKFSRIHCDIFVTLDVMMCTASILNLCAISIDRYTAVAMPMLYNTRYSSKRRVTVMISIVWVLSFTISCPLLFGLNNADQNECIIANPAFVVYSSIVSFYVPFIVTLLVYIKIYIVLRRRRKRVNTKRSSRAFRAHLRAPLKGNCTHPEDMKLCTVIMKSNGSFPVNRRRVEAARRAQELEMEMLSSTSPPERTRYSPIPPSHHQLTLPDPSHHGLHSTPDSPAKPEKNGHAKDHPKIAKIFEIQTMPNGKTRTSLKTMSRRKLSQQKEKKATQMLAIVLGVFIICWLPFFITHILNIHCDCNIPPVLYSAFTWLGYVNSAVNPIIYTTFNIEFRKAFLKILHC
Outline: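 HEK293 cells stably expressing DRD2 were cultured 24 h at 37 C, then given Ro20-1724 (0.1 mM final) and compounds for 10 min at room temperature. NKH477 (200nM) was then added for 30 min. cAMP was read by HTRF.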

[18] = target: D(2) dopamine receptor (Homo sapiens) (UniProt P14416); assay: Dopamine D2 receptor (DRD2) small molecule antagonists, cell-based qHTS assay (AID 1963595; active = well fitted inhibition curve with a large enough effect in the signal ratio in the repeat runs, with a control signal flat; the % refers to the signal ratio)
Outline: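 HTRF cAMP read-out at 665 and 620 nm emission (340 nm excitation). Antagonist mode: compounds were tested against 12 nM quinpirole in DRD2-HEK293 cells, with 200 nM NKH477 raising cAMP and 0.1 mM Ro20-1724 blocking its breakdown.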

[19] = cAMP Responsive Elements (CRE) small molecule antagonists, cell-based qHTS assay (AID 1963591; active = well fitted inhibition curve with a large enough effect in the signal ratio in the repeat runs, not every such curve was filed as active; the % refers to the signal ratio)
Outline: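 CRE-bla HEK293T cells plated 18 h, then given compound plus NKH477 at 0.25 uM final for 3 h at 37C. Beta-lactamase reporter read with LiveBLAzer B/G FRET substrate after 2 h at room temperature.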

[20] = target: Beta-2 adrenergic receptor (Homo sapiens) (UniProt P07550); assay: Adrenergic beta2 receptor (ADRB2) small molecule agonists, cell-based qHTS assay (AID 1963593);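 note: CHO cells stably overexpressing human ADRB2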
Outline: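 CHO cells stably over-expressing ADRB2 were plated overnight at 37C, then dosed with compounds plus a stimulation mix containing 100uM IBMX and 25uM Ro-20-1724 for 0.5hr at room temperature. cAMP was measured by HTRF competition, 1hr.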

Row | SMILES | Potency [1] | Potency [2] | Potency [3] | Potency [4] | Potency [5] | Potency [6] | Potency [7] | Potency [8] | Potency [9] | Potency [10] | Potency [11] | Potency [12] | Potency [13] | Potency [14] | Potency [15] | Potency [16] | Potency [17] | Potency [18] | Potency [19] | Potency [20]
1 | CCCCOC(=O)c1ccccc1C(=O)OCc1ccccc1 | inactive | inactive | inactive | inactive | inactive | inactive | inactive and 646 nM (active) | inactive | inactive | inactive | inactive and 5.9 nM (active) | inactive | inactive | inactive | inactive | inactive | inactive | inactive | – | –
2 | CCOC(=S)S | 27.3 µM (active) and 18.3 µM (active) | inactive | inactive | inactive | inactive | inactive | inactive | inactive | inactive | inactive | inactive | inactive | inactive | inactive | inactive | inactive | inactive | inactive | – | –
3 | Cc1ccc(N=C=O)cc1N=C=O | inactive | inactive | inactive | inactive | inactive | inactive | inactive | inactive | inactive | inactive | inactive | inactive | – | inactive | inactive | inactive | inactive | inactive | inactive | inactive
4 | CC1CC(CC2CCC(N)C(C)C2)CCC1N (stereo unspecified) | 7.82 µM (active) | inactive | inactive | inactive | inactive | inactive | inactive | inactive | inactive | inactive | inactive | inactive | 6.04 µM (active) | inactive | inactive | inactive | inactive | inactive | inactive | –
5 | CC(C)C1(C)N=C(c2ncccc2C(=O)O)NC1=O (stereo unspecified) | inactive | inactive | inactive | inactive | inactive | inactive | inactive | inactive | inactive | inactive | inactive | inactive | inactive | inactive | inactive | inactive | inactive | inactive | inactive | inactive
6 | CC1OC(C)OC(C)O1 (stereo unspecified) | inactive | inactive | inactive | inactive | inactive | inactive | inactive | inactive | inactive | inactive | inactive | inactive | inactive | inactive | inactive | – | inactive | – | inactive | inactive
7 | O=[N+]([O-])c1ccccc1-c1ccccc1 | inactive | inactive | inactive | inactive | inactive | inactive | inactive | inactive | inactive | inactive | inactive | inactive | inactive | inactive | inactive | inactive | inactive | inactive | inactive | –
